# ChEMBL document CHEMBL1961873, “Compounds: GSK PKIS; Assays: Nanosyn kinase panel” (2012)
# Key:
# [1] = biological target: Glycogen synthase kinase-3 alpha (Homo sapiens) (UniProt P49840); conditions: at 0.1 µM
# [2] = biological target: Glycogen synthase kinase-3 alpha (Homo sapiens) (UniProt P49840); conditions: at 1 µM
# [3] = biological target: Glycogen synthase kinase-3 beta (Homo sapiens) (UniProt P49841); conditions: at 0.1 µM
# [4] = biological target: Glycogen synthase kinase-3 beta (Homo sapiens) (UniProt P49841); conditions: at 1 µM
# [5] = biological target: Homeodomain-interacting protein kinase 1 (Homo sapiens) (UniProt Q86Z02); conditions: at 0.1 µM
# [6] = biological target: Homeodomain-interacting protein kinase 1 (Homo sapiens) (UniProt Q86Z02); conditions: at 1 µM
# [7] = biological target: Homeodomain-interacting protein kinase 4 (Homo sapiens) (UniProt Q8NE63); conditions: at 0.1 µM
# Sequence of Homeodomain-interacting protein kinase 4 (Homo sapiens) (Q8NE63 whole entry): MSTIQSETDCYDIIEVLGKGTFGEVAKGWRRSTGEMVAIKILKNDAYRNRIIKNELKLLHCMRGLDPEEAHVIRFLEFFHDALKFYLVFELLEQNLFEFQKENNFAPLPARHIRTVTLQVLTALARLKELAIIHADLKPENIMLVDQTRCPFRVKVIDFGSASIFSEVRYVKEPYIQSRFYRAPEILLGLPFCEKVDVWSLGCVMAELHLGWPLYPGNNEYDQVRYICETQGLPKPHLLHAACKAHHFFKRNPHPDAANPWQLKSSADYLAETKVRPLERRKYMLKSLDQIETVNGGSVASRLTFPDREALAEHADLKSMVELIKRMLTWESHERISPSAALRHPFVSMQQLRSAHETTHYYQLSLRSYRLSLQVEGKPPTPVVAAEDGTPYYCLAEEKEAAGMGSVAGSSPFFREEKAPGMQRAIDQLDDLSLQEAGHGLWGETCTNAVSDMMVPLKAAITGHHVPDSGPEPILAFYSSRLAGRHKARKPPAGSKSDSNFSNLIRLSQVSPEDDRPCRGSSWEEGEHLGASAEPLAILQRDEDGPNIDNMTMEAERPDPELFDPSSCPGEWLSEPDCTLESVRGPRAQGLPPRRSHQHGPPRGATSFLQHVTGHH
# [8] = biological target: Homeodomain-interacting protein kinase 4 (Homo sapiens) (UniProt Q8NE63); conditions: at 1 µM
# [9] = biological target: Mitogen-activated protein kinase 9 (Homo sapiens) (UniProt P45984); conditions: at 0.1 µM
# Sequence of Mitogen-activated protein kinase 9 (Homo sapiens) (P45984 whole entry, looked up): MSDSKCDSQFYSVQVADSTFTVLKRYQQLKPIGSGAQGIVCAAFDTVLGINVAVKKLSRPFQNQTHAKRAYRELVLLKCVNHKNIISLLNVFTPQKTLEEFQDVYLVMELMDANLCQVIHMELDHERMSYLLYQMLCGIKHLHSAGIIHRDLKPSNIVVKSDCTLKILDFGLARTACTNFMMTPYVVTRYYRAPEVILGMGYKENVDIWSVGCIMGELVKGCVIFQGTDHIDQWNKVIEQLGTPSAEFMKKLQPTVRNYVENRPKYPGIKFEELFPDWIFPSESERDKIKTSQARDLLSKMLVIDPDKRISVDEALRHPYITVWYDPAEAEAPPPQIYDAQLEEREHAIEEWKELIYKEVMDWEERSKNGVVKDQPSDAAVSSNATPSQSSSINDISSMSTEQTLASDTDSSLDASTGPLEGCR
# [10] = biological target: Mitogen-activated protein kinase 9 (Homo sapiens) (UniProt P45984); conditions: at 1 µM
# [11] = biological target: Mitogen-activated protein kinase 1 (Homo sapiens) (UniProt P28482); conditions: at 0.1 µM
# Sequence of Mitogen-activated protein kinase 1 (Homo sapiens) (P28482 whole entry): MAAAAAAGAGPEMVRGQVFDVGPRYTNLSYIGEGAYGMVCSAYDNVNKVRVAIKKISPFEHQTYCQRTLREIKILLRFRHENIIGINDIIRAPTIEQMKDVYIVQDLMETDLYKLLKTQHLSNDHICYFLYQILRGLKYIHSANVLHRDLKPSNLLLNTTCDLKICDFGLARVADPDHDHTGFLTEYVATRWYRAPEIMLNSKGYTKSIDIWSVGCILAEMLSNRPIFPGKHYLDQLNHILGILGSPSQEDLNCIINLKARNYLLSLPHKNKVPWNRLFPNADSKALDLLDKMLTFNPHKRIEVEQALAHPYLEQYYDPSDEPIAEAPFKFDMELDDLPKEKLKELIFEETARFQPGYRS
# [12] = biological target: Mitogen-activated protein kinase 1 (Homo sapiens) (UniProt P28482); conditions: at 1 µM
# [13] = biological target: Mitogen-activated protein kinase 3 (Homo sapiens) (UniProt P27361); conditions: at 0.1 µM
# Sequence of Mitogen-activated protein kinase 3 (Homo sapiens) (P27361 whole entry): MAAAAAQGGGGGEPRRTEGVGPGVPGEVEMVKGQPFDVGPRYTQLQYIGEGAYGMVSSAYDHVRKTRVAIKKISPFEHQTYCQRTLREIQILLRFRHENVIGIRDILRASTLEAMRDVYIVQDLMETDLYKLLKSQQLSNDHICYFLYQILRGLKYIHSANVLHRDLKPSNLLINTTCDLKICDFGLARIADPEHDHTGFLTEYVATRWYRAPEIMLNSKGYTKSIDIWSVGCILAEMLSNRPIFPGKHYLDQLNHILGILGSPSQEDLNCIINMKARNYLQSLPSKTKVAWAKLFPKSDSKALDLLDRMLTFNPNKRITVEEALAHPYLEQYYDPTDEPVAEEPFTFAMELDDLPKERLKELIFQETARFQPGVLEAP
# [14] = biological target: Mitogen-activated protein kinase 3 (Homo sapiens) (UniProt P27361); conditions: at 1 µM
# [15] = biological target: SRSF protein kinase 3 (Homo sapiens) (UniProt Q9UPE1); conditions: at 0.1 µM
# [16] = biological target: SRSF protein kinase 3 (Homo sapiens) (UniProt Q9UPE1); conditions: at 1 µM
# [17] = biological target: Mitogen-activated protein kinase 14 (Homo sapiens) (UniProt Q16539); conditions: at 0.1 µM
# [18] = biological target: Mitogen-activated protein kinase 14 (Homo sapiens) (UniProt Q16539); conditions: at 1 µM
# [19] = biological target: Mitogen-activated protein kinase 11 (Homo sapiens) (UniProt Q15759); conditions: at 0.1 µM
# Sequence of Mitogen-activated protein kinase 11 (Homo sapiens) (Q15759 whole entry): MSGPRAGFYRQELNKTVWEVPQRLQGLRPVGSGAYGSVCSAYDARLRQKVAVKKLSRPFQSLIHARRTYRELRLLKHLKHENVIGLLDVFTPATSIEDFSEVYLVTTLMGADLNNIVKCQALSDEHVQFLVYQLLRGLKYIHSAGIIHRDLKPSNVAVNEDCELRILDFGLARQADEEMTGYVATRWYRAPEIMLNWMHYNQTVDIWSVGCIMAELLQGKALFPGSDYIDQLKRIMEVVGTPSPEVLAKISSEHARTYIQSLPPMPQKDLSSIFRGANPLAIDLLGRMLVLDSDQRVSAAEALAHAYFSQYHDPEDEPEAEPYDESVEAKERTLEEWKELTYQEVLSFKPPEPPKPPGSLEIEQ
# [20] = biological target: Mitogen-activated protein kinase 11 (Homo sapiens) (UniProt Q15759); conditions: at 1 µM
# [21] = biological target: Mitogen-activated protein kinase 13 (Homo sapiens) (UniProt O15264); conditions: at 0.1 µM
# [22] = biological target: Mitogen-activated protein kinase 13 (Homo sapiens) (UniProt O15264); conditions: at 1 µM
# [23] = biological target: Mitogen-activated protein kinase 12 (Homo sapiens) (UniProt P53778); conditions: at 0.1 µM
# [24] = biological target: Mitogen-activated protein kinase 12 (Homo sapiens) (UniProt P53778); conditions: at 1 µM
# [25] = biological target: SRSF protein kinase 1 (Homo sapiens) (UniProt Q96SB4); conditions: at 0.1 µM
# [26] = biological target: SRSF protein kinase 1 (Homo sapiens) (UniProt Q96SB4); conditions: at 1 µM
# [27] = biological target: Phosphatidylinositol 4,5-bisphosphate 3-kinase catalytic subunit alpha isoform (Homo sapiens) (UniProt P42336); conditions: at 0.1 µM
# [28] = biological target: Phosphatidylinositol 4,5-bisphosphate 3-kinase catalytic subunit alpha isoform (Homo sapiens) (UniProt P42336); conditions: at 1 µM
# [29] = biological target: Phosphatidylinositol 4,5-bisphosphate 3-kinase catalytic subunit delta isoform (Homo sapiens) (UniProt O00329); conditions: at 0.1 µM
# [30] = biological target: Phosphatidylinositol 4,5-bisphosphate 3-kinase catalytic subunit delta isoform (Homo sapiens) (UniProt O00329); conditions: at 1 µM
# [31] = biological target: Phosphatidylinositol 4-kinase beta (Homo sapiens) (UniProt Q9UBF8); conditions: at 0.1 µM
# [32] = biological target: Phosphatidylinositol 4-kinase beta (Homo sapiens) (UniProt Q9UBF8); conditions: at 1 µM
# [33] = biological target: Sphingosine kinase 1 (Homo sapiens) (UniProt Q9NYA1); conditions: at 0.1 µM
# [34] = biological target: Sphingosine kinase 1 (Homo sapiens) (UniProt Q9NYA1); conditions: at 1 µM
# [35] = biological target: Sphingosine kinase 2 (Homo sapiens) (UniProt Q9NRA0); conditions: at 0.1 µM
# [36] = biological target: Sphingosine kinase 2 (Homo sapiens) (UniProt Q9NRA0); conditions: at 1 µM
# [37] = biological target: Casein kinase II subunit alpha (Homo sapiens) (UniProt P68400); conditions: at 0.1 µM
# [38] = biological target: Casein kinase II subunit alpha (Homo sapiens) (UniProt P68400); conditions: at 1 µM
# [39] = biological target: Inhibitor of nuclear factor kappa-B kinase subunit alpha (Homo sapiens) (UniProt O15111); conditions: at 0.1 µM
# Sequence of Inhibitor of nuclear factor kappa-B kinase subunit alpha (Homo sapiens) (O15111 whole entry): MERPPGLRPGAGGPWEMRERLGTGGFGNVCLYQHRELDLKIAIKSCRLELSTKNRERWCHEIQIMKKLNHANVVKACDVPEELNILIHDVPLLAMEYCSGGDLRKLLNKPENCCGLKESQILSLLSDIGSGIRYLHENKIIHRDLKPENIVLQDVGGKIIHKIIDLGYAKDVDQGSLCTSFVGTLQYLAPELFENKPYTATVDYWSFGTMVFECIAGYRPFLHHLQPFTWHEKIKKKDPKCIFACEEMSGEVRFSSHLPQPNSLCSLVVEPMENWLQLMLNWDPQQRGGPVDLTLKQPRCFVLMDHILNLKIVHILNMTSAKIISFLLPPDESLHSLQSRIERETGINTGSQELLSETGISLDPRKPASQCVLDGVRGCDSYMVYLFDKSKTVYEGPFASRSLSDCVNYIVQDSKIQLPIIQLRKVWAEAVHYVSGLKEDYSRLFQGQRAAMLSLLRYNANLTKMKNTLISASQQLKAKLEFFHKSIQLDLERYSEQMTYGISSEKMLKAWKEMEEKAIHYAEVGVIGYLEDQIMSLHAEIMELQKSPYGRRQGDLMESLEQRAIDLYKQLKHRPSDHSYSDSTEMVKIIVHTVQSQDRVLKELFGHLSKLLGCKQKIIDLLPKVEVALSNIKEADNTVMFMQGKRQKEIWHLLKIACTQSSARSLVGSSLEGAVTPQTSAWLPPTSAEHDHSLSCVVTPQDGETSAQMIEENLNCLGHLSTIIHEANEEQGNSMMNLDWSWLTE
# [40] = biological target: Inhibitor of nuclear factor kappa-B kinase subunit alpha (Homo sapiens) (UniProt O15111); conditions: at 1 µM
# [41] = biological target: Inhibitor of nuclear factor kappa-B kinase subunit beta (Homo sapiens) (UniProt O14920); conditions: at 0.1 µM
# [42] = biological target: Inhibitor of nuclear factor kappa-B kinase subunit beta (Homo sapiens) (UniProt O14920); conditions: at 1 µM
# [43] = biological target: Inhibitor of nuclear factor kappa-B kinase subunit epsilon (Homo sapiens) (UniProt Q14164); conditions: at 0.1 µM
# Sequence of Inhibitor of nuclear factor kappa-B kinase subunit epsilon (Homo sapiens) (Q14164 whole entry): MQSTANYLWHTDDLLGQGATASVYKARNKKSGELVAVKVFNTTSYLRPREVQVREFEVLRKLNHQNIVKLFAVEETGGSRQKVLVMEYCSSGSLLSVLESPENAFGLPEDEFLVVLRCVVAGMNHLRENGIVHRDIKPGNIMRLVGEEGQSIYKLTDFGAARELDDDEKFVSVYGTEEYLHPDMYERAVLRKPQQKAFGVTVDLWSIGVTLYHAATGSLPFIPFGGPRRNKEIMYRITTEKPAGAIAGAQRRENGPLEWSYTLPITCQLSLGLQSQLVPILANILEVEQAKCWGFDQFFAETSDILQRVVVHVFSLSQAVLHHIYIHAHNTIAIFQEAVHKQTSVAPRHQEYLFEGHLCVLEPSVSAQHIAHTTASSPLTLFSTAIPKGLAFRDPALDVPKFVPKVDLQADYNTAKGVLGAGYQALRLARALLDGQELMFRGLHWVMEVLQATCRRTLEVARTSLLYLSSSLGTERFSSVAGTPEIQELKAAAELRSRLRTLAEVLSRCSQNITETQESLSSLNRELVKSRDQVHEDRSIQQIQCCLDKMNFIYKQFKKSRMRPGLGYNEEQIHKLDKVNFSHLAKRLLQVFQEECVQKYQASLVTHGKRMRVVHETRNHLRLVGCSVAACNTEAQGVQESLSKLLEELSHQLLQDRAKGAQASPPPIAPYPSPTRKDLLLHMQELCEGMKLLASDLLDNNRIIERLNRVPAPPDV
# [44] = biological target: Inhibitor of nuclear factor kappa-B kinase subunit epsilon (Homo sapiens) (UniProt Q14164); conditions: at 1 µM
# [45] = biological target: Serine/threonine-protein kinase Nek1 (Homo sapiens) (UniProt Q96PY6); conditions: at 0.1 µM
# [46] = biological target: Serine/threonine-protein kinase Nek1 (Homo sapiens) (UniProt Q96PY6); conditions: at 1 µM
# [47] = biological target: Serine/threonine-protein kinase Nek2 (Homo sapiens) (UniProt P51955); conditions: at 0.1 µM
# [48] = biological target: Serine/threonine-protein kinase Nek2 (Homo sapiens) (UniProt P51955); conditions: at 1 µM
# [49] = biological target: Serine/threonine-protein kinase Nek6 (Homo sapiens) (UniProt Q9HC98); conditions: at 0.1 µM
# [50] = biological target: Serine/threonine-protein kinase Nek6 (Homo sapiens) (UniProt Q9HC98); conditions: at 1 µM
# [51] = biological target: Serine/threonine-protein kinase Nek7 (Homo sapiens) (UniProt Q8TDX7); conditions: at 0.1 µM
# Sequence of Serine/threonine-protein kinase Nek7 (Homo sapiens) (Q8TDX7 whole entry, looked up): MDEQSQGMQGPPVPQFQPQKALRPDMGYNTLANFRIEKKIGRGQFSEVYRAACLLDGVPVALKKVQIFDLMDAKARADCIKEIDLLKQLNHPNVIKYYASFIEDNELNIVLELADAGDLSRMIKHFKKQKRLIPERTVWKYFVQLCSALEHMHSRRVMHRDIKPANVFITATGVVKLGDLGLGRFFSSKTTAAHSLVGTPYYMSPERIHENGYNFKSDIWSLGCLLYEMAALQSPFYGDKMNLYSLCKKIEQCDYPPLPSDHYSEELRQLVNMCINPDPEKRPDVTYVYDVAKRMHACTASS
# [52] = biological target: Serine/threonine-protein kinase Nek7 (Homo sapiens) (UniProt Q8TDX7); conditions: at 1 µM
# [53] = biological target: Serine/threonine-protein kinase Nek9 (Homo sapiens) (UniProt Q8TD19); conditions: at 0.1 µM
# Sequence of Serine/threonine-protein kinase Nek9 (Homo sapiens) (Q8TD19 whole entry): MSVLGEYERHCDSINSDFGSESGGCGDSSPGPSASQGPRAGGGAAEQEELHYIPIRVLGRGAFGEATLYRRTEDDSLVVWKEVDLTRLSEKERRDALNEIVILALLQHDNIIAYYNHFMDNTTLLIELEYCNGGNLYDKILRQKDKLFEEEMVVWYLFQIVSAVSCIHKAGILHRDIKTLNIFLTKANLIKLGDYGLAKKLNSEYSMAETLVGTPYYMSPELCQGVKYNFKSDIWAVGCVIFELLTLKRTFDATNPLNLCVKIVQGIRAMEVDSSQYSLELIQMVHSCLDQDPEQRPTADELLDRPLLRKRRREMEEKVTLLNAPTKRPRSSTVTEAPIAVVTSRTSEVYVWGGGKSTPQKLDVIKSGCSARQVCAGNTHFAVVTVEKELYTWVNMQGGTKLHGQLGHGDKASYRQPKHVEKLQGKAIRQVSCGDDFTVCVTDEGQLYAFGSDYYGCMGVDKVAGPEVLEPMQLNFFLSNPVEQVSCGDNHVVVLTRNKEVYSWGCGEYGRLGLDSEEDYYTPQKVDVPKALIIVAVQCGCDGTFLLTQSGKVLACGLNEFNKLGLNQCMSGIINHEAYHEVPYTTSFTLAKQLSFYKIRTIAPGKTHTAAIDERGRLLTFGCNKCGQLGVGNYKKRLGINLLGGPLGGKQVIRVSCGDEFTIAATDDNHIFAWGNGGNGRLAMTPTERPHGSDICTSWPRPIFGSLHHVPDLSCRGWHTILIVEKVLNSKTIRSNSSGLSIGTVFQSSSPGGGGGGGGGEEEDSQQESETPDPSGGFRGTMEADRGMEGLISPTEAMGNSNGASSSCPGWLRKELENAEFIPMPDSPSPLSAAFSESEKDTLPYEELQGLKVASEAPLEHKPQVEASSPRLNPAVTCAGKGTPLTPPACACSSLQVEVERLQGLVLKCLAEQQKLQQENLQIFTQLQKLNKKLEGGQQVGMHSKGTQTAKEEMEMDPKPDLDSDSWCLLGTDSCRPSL
# [54] = biological target: Serine/threonine-protein kinase Nek9 (Homo sapiens) (UniProt Q8TD19); conditions: at 1 µM
# [55] = biological target: Serine/threonine-protein kinase PLK1 (Homo sapiens) (UniProt P53350); conditions: at 0.1 µM
# [56] = biological target: Serine/threonine-protein kinase PLK1 (Homo sapiens) (UniProt P53350); conditions: at 1 µM
smiles,measurement,setting,value
CNC(=O)Oc1cc(C)c(/C=C/c2cncc(C(=O)NC)c2)c(C)c1,inhibition,[1],1.71%
same,inhibition,[2],5.29%
same,inhibition,[3],1.23%
same,inhibition,[4],4.75%
same,inhibition,[5],-0.37%
same,inhibition,[6],1.2%
same,inhibition,[7],0.96%
same,inhibition,[8],3.81%
same,inhibition,[9],3.14%
same,inhibition,[10],2.28%
same,inhibition,[11],1.83%
same,inhibition,[12],2.04%
same,inhibition,[13],3.1%
same,inhibition,[14],2.72%
same,inhibition,[15],1.79%
same,inhibition,[16],1.43%
same,inhibition,[17],3.47%
same,inhibition,[18],3.16%
same,inhibition,[19],1.39%
same,inhibition,[20],2.35%
same,inhibition,[21],0.06%
same,inhibition,[22],2.61%
same,inhibition,[23],0.49%
same,inhibition,[24],1.7%
same,inhibition,[25],-1.34%
same,inhibition,[26],-4.31%
same,inhibition,[27],2.83%
same,inhibition,[28],2.08%
same,inhibition,[29],1.65%
same,inhibition,[30],0.21%
same,inhibition,[31],5.69%
same,inhibition,[32],3.41%
same,inhibition,[33],2.31%
same,inhibition,[34],0.63%
same,inhibition,[35],0.57%
same,inhibition,[36],19.7%
same,inhibition,[37],1.53%
same,inhibition,[38],0.66%
same,inhibition,[39],0.51%
same,inhibition,[40],-0.7%
same,inhibition,[41],3.06%
same,inhibition,[42],1.89%
same,inhibition,[43],2.27%
same,inhibition,[44],0.9%
same,inhibition,[45],2.1%
same,inhibition,[46],1.49%
same,inhibition,[47],2.52%
same,inhibition,[48],4.05%
same,inhibition,[49],-0.26%
same,inhibition,[50],1.16%
same,inhibition,[51],2.46%
same,inhibition,[52],2.99%
same,inhibition,[53],6.95%
same,inhibition,[54],4.01%
same,inhibition,[55],3.92%
same,inhibition,[56],2.75%
